The source of these data is paper PMC4336329 (PLoS ONE, 2015).

Each structure is given as a SMILES string. The campaign covered roughly 310,000 compounds. About 2,200 (0.71%) showed an effect of 50% or more. The effect is printed as a negative number. The full list was thinned out, with strong results kept by preference.

The experiment deals with human ether-à-go-go-related gene (hERG) potassium channel (human, UniProt Q12809). Nature of the experiment: primary screen, population patch clamp on CHO cells stably expressing hERG; higher = less effect of the substance.
Chain of human ether-à-go-go-related gene (hERG) potassium channel (Q12809 whole entry, looked up): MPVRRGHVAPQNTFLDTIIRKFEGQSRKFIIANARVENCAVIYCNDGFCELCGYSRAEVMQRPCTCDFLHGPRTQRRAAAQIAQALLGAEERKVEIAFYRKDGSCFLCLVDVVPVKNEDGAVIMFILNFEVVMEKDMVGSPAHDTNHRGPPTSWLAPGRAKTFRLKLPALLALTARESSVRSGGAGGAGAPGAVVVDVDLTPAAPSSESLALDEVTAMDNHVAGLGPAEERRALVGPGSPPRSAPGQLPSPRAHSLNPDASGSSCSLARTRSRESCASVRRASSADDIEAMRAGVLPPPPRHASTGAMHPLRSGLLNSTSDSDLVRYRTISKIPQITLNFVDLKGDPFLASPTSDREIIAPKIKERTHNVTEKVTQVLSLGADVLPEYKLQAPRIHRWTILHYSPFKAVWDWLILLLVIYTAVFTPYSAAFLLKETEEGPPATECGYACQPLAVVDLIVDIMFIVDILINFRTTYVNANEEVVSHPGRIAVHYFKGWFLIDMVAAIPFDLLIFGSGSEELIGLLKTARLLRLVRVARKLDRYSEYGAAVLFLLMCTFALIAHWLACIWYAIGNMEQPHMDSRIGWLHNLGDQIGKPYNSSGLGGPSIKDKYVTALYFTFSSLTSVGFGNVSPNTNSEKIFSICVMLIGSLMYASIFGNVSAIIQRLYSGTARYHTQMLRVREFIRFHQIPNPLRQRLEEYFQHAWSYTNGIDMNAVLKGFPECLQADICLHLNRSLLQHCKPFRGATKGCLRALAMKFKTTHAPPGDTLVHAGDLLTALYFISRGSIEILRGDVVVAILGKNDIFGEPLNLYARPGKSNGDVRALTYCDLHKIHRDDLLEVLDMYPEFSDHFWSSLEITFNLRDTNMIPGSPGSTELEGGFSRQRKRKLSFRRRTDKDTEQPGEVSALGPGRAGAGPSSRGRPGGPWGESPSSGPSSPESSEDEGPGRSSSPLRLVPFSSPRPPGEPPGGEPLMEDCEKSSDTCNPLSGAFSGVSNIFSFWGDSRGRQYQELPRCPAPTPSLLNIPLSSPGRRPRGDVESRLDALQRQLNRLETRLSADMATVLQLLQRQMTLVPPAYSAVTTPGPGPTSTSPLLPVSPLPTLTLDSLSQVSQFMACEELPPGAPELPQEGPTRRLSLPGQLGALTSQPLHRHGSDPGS
Turning to `CCOc1ccc(N2C(=O)CC(n3nc(C)cc3C)C2=O)cc1` (centres unmarked), the “hERG current change (%, negative = inhibition) at 1uM” value amounted to 3.53%. As for `CCCCN(CCCC)c1ccc(C(=O)c2ccccc2C(=O)O)c(O)c1`, the “hERG current change (%, negative = inhibition) at 1uM” value is listed as -50.5%.

With `O=C(c1ccco1)N1C(=O)c2cccc3c(S(=O)(=O)N4CCCC4)ccc1c23`, the “hERG current change (%, negative = inhibition) at 1uM” value is on record as 6.3%. Take `CC(C)CC1NC(=O)N(CC(=O)NC2CCCc3ccccc32)C1=O` (centres unmarked): the “hERG current change (%, negative = inhibition) at 1uM” value is listed as 9.38%. The result for `C#CCn1c(=NC(=O)c2ccc(Cl)s2)sc2cccc(OC)c21` reads 14.9%. Turning to `COc1cccc(OCC(O)CN2CCN(C(c3ccccc3)c3ccccc3)CC2)c1.Cl` (centres unmarked), the “hERG current change (%, negative = inhibition) at 1uM” value amounted to 3.72%. Consider `Cc1c(N=C/C=C2/N(C)c3ccccc3C2(C)C)c(=O)n(-c2ccccc2)n1C`, for which the “hERG current change (%, negative = inhibition) at 1uM” value was determined as -5.46%. Consider `Cc1occc1C(=O)N1CCN(c2ccc([N+](=O)[O-])cc2)CC1`, for which the “hERG current change (%, negative = inhibition) at 1uM” value is reported as -45.8%. Then `CN(CC(=O)Nc1ccc(F)cc1)C(=O)Cn1nnc(-c2ccccc2)n1`, with 7.23%; and `O=C(CNC(=O)/C(=C/c1ccccc1)NC(=O)c1ccc(Br)cc1)OCc1ccccc1`, with 2.24%. Then `COc1ccc(C(=O)NC2CC2)cc1OC1CCN(Cc2ccccc2F)CC1`, with -64.5%; and `CCOC(=O)C1CCCN(c2c(N3CCN(c4cccc(Cl)c4)CC3)c(=O)c2=O)C1` (centres unmarked), with -54.1%; and `O=C(NCc1ccco1)C1CCN(c2ccc(S(=O)(=O)N3CCOCC3)cc2[N+](=O)[O-])CC1`, with -51.5%. Turning to `COc1ccc(CNCCC(c2ccccc2)c2ccc3c(c2)OCO3)cc1.Cl` (centres unmarked), the “hERG current change (%, negative = inhibition) at 1uM” value was -68.7%. Then `OCCC1CN(Cc2ccc(-n3cccn3)cc2)CCN1Cc1ccccc1` (centres unmarked), with -28.5%. Turning to `O=C(CSc1ncccn1)N1CCN(C(c2ccccc2)c2ccccc2)CC1`, the “hERG current change (%, negative = inhibition) at 1uM” value came to 4.43%. The result for `COC(=O)c1ccc(Cn2nc(C)c([N+](=O)[O-])c2C)o1` reads 2.01%. Then `CCOc1ccccc1N1CCN(c2nc3ccccc3nc2C(C#N)C(=O)OC(C)C)CC1` (centres unmarked), with 12.5%; and `CCOC(=O)c1cnc(-n2nc(C)cc2C)nc1Nc1ccc(O)cc1`, with 14.2%.

For `CCn1c(/C=C/N(C)c2ccccc2)[n+](CC)c2ccc(Cl)cc21.[I-]`, the “hERG current change (%, negative = inhibition) at 1uM” value was -7.59%. Regarding `CCCN(CCC)CCNC(=O)C1CC(=O)N(c2ccc(OC)cc2)C1c1ccc(OC)cc1` (centres unmarked), the “hERG current change (%, negative = inhibition) at 1uM” value is recorded as -18.1%. As to `CC(C)(C)n1nc2c(c1NC(=O)c1ccc(C(F)(F)F)cc1)CS(=O)(=O)C2`, the “hERG current change (%, negative = inhibition) at 1uM” value worked out at -9.67%. The result for `O=C(C1CCCN1S(=O)(=O)c1cccc2nsnc12)N1CCN(c2ccc(F)cc2)CC1` (centres unmarked) reads -54.1%.

On to `COc1cc(CNC(=O)CCCC/C=C/C(C)C)ccc1O`, for which the “hERG current change (%, negative = inhibition) at 1uM” value is 11.8%. Take `Cc1cccc(CN2CCN(CC(=O)NCc3ccc(F)cc3)C2=O)c1`: the “hERG current change (%, negative = inhibition) at 1uM” value was 7.12%. Turning to `CCC(c1nnnn1CCc1ccccc1)N1CCN(c2ccc(OC)cc2)CC1` (centres unmarked), the “hERG current change (%, negative = inhibition) at 1uM” value is given as 14.5%. The result for `Cc1cc(C)nc(OC(C(=O)O)C(OCCC(C)C)(c2ccccc2)c2ccccc2)n1` (centres unmarked) reads 10.8%. Take `Cc1ccc(Cl)cc1N1CCN(C(=O)Cc2cn(C)c3ccccc23)CC1`: the “hERG current change (%, negative = inhibition) at 1uM” value was determined as 13.8%. With `CCOC(=O)N1CCN(C(=O)CSCC(=O)Nc2nc(-c3ccc(C)cc3)cs2)CC1`, the “hERG current change (%, negative = inhibition) at 1uM” value turned out to be 1.87%. Consider `CCOC(=O)c1ccc(NC(=O)Nc2cccc(C)n2)cc1`, for which the “hERG current change (%, negative = inhibition) at 1uM” value is reported as 10%.

In the case of `O=C(Nc1ccccc1)N(CCCN1CCOCC1)Cc1cccs1`, the “hERG current change (%, negative = inhibition) at 1uM” value is -29.2%.

As to `N#CC(C(=O)NCCc1ccccc1)c1nc2ccccc2nc1N1CCCCC1` (centres unmarked), the “hERG current change (%, negative = inhibition) at 1uM” value amounted to 4.11%. For the compound `CCOC(=O)/C(=C/Nc1ccc(F)c(F)c1)[N+](=O)[O-]`, the “hERG current change (%, negative = inhibition) at 1uM” value is recorded as 13%.

For `CCn1c(-c2cc(-c3ccc(C)c(C)c3)nc3ccccc23)n[nH]c1=S`, the “hERG current change (%, negative = inhibition) at 1uM” value is 16.2%. `O=C(CCN1C(=O)C2C3C=CC(C3)C2C1=O)N1CCN(c2ccc([N+](=O)[O-])cc2)CC1` (centres unmarked): the “hERG current change (%, negative = inhibition) at 1uM” value was found to be -49.5%. `O=C(OCC(=O)N(C1CCCCC1)C1CCCCC1)c1ccco1`: the “hERG current change (%, negative = inhibition) at 1uM” value amounted to 9.71%. The result for `Cl.OC(CN1C2=NCCN2c2ccccc21)c1ccccc1` (centres unmarked) reads -5.32%; that for `COC(=O)c1ccc(COc2ccc(/C=N/NC(=O)C(=O)Nc3ccc(OC)cc3)cc2OC)o1`, 9.15%; that for `CCCCn1c(=O)c(-c2ccccc2)c(O)c2ccccc21`, 16.3%. `CCN(CC)C(=O)C1CCN(S(=O)(=O)c2ccc(-n3cnnn3)cc2)CC1`: the “hERG current change (%, negative = inhibition) at 1uM” value is given as 3.52%. As for `Cc1ccc(C2=NN=C(NC(=O)CSc3nnc4c5ccccc5n(C)c4n3)SC2)cc1`, the “hERG current change (%, negative = inhibition) at 1uM” value is 8.27%. As for `O=C(CO/N=C/c1ccc(OC(F)F)cc1)NCc1ccc(F)cc1`, the “hERG current change (%, negative = inhibition) at 1uM” value was -52%.

`O=Nc1c(O)[nH]c2ccc(Cl)cc12`: the “hERG current change (%, negative = inhibition) at 1uM” value is 4.46%. Turning to `CC(C)CNC(=O)C1CCN(c2ccc(S(=O)(=O)N3CCOCC3)cc2[N+](=O)[O-])CC1`, the “hERG current change (%, negative = inhibition) at 1uM” value is recorded as -9.02%. Then `O=C(NCCCn1ccnc1)c1ccc(N2CCCCC2)c([N+](=O)[O-])c1`, with -54.1%; and `O=C(NC(=S)NCc1ccccc1)c1ccc2c(c1)OCO2`, with 2.26%; and `Cc1c(Br)c([N+](=O)[O-])nn1C(C)C(=O)NCc1cccnc1` (centres unmarked), with -7.67%.

For `CCOc1ccc(NC(=O)CN2CCN(CC(=O)Nc3ccc(OC)cc3OC)CC2)cc1`, the “hERG current change (%, negative = inhibition) at 1uM” value is recorded as -58.2%.

Turning to `Cc1ccc(S(=O)(=O)c2cc3c(=O)n4ccccc4nc3n(C3CCCC3)c2=N)cc1`, the “hERG current change (%, negative = inhibition) at 1uM” value is listed as 3.8%.

With `CCc1nnc(NC(=O)c2cc(S(=O)(=O)N3CCCCC3)ccc2C)s1`, the “hERG current change (%, negative = inhibition) at 1uM” value is recorded as 1.93%. As for `CC(c1ccccc1)C1CC(=O)N(CC(=O)O)C1=O` (centres unmarked), the “hERG current change (%, negative = inhibition) at 1uM” value is 16.2%.

Take `COc1ccccc1CNC(=O)CSc1nc2ccccc2c(=O)n1CCCN1CCOCC1`: the “hERG current change (%, negative = inhibition) at 1uM” value is -6.17%. As for `COC(=O)c1ccc(C(=O)NC2CCCc3c2cnn3-c2ccc(C)c(C)c2)cc1` (centres unmarked), the “hERG current change (%, negative = inhibition) at 1uM” value is on record as 12.4%.
